Compound activity (PubChem)
This is a sample that favours compounds with a hit; in the whole collection about 12% have one here.
JMJD2A Tudor inh: qHTS Assay for Inhibitors of JMJD2A-Tudor Domain | Lysine-specific demethylase 4A (Homo sapiens), O75164 | AlphaScreen JMJD2A-Tudor / H3K4me3 peptide binding | Potency, µM (titrated, usually from 114 µM), most hits filed as inhibitors | 390,000 tested, 4.4% active | AID 504339, 2011; further: nearly all actives have a fitted effect of over 50% in size
L3MBTL1 inh: qHTS Assay for the Inhibitors of L3MBTL1 | Lethal(3)malignant brain tumor-like protein 1 (Homo sapiens), Q9Y468 | AlphaScreen L3MBTL1–H3K9me1 peptide binding | AID 485360, 2010 | 230,000 tested, 0.66% active | Potency, µM (doses to about 57.1 µM), usual class: inhibitors; further: nearly all actives have a fitted effect of over 60% in size
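L3MBTL1 (50 nM) pre-complexed 30 min with biotinylated H3(1-15)K9me1 peptide (75 nM), then compounds added for 30 min at room temperature; AlphaScreen streptavidin donor/nickel chelate acceptor beads (10 ug/mL final) read after 30 min dark incubation.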
BAZ2B inh: qHTS Assay for Inhibitors of BAZ2B | 360,000 tested, 4.4% active | AlphaScreen BAZ2B-H3K14Ac peptide displacement | AID 504333, 2011 | Potency, µM (titrated, usually from 114 µM), usual class: inhibitors | Bromodomain adjacent to zinc finger domain protein 2B (Homo sapiens), Q9UIF8; further: nearly all actives have a fitted effect of over 60% in size
Target sequence (Q9UIF8 whole entry, looked up, the tested form may be a part): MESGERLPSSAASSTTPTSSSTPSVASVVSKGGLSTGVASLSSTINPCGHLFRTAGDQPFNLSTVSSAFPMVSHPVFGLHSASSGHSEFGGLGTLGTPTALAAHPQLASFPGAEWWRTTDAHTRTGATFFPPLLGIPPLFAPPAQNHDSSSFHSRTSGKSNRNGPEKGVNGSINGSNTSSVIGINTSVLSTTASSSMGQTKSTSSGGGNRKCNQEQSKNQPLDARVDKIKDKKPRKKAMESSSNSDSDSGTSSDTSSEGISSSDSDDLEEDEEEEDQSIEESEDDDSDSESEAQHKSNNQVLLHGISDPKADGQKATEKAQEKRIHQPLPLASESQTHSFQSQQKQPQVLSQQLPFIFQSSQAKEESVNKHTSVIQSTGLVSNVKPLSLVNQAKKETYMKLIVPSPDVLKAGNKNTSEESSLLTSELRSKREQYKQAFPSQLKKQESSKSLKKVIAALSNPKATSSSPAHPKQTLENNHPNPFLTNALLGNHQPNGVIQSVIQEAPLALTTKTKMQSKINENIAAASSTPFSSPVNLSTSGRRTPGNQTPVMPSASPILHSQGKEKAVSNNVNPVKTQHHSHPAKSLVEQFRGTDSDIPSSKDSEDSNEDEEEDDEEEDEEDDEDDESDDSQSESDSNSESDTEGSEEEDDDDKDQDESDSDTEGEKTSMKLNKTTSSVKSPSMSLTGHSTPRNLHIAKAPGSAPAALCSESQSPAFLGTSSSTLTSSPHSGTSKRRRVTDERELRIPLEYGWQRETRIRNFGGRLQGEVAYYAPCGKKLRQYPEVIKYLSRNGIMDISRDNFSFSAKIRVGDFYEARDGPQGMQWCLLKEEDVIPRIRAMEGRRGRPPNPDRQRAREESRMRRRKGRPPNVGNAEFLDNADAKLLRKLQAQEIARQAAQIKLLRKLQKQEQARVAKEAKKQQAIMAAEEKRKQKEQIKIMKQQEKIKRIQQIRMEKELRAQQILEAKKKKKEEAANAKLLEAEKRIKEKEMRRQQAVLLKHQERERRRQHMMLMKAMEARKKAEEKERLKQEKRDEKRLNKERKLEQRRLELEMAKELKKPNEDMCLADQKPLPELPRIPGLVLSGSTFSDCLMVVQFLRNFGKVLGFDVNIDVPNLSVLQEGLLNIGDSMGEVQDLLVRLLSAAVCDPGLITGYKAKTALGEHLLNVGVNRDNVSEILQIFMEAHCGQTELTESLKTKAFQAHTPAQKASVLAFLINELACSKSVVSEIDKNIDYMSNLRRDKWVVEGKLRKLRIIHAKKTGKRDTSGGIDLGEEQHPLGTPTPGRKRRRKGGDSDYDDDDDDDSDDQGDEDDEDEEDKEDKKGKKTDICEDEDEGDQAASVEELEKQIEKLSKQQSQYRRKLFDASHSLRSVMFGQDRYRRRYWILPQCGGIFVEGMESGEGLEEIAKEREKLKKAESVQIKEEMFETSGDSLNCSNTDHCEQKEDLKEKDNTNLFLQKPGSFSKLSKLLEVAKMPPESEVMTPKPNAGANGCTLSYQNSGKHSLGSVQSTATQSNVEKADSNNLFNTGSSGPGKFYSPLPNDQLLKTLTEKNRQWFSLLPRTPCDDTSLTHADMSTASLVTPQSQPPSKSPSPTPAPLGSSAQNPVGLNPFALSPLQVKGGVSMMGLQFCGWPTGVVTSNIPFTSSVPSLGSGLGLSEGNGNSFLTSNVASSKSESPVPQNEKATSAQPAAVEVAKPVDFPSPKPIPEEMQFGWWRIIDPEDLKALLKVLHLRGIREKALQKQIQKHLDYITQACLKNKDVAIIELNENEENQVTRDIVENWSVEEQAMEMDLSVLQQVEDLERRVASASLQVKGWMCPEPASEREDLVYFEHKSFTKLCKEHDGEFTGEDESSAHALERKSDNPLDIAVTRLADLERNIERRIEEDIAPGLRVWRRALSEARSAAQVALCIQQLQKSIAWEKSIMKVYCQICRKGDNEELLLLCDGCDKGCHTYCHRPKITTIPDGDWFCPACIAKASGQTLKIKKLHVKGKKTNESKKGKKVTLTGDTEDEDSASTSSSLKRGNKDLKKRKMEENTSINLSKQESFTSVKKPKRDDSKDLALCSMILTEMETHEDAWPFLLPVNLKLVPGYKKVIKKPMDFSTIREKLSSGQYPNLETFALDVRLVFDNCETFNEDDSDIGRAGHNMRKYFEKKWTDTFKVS
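Inhibition is scored as reduced AlphaScreen emission. The BAZ2B/b-H3(5-23)K14Ac complex (50 nM each) in PBS pH 7.4, 0.01% Tween-20 meets compound (up to 110 uM) for 30 min at RT before bead addition.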
Sfp inh: qHTS Assay for Inhibitors of Bacillus subtilis Sfp phosphopantetheinyl transferase (PPTase); Potency, µM, hits mostly inhibitors; 4'-phosphopantetheinyl transferase ffp (Bacillus subtilis), Q9F4F7; 310,000 tested, 3.5% active; AID 1490, 2009; Biochemical Sfp PPTase activity, qHTS;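 further: the enzyme is Sfp with the accession as filed and its product quenches rhodamine fluorescence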
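Compounds were incubated with enzyme (final 15 nM) for 15 min at room temperature before substrate addition started the reaction. Fluorescence at 525 nm excitation, 598 nm emission was recorded immediately and after 30 minutes.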
HP1b binding inh: HTS for Inhibitors of HP1-beta Chromodomain Interactions with Methylated Histone Tails; Potency, µM (titrated, usually from 114 µM), actives largely listed as inhibitors; 390,000 tested, 0.56% active; AlphaScreen HP1-beta / biotin-H3K9me3 peptide binding; Chromobox protein homolog 1 (Homo sapiens), P83916; further: nearly all actives have a fitted effect of over 70% in size
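HP1-beta protein (50 nM final) preincubated 30 min at room temperature with biotinylated H3(1-18)K9me3 peptide (50 nM) in PBS pH 7.4, 0.01% Tween-20, then compound added for 30 min. AlphaScreen streptavidin donor/nickel chelate acceptor beads (10 ug/mL final), 30 min dark, luminescence read.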
G9a block: qHTS Assay for Inhibitors of Histone Lysine Methyltransferase G9a | Histone-lysine N-methyltransferase EHMT2 (Homo sapiens), Q96KQ7 | G9a H3K9 monomethylation, AlphaScreen, 2 h | Potency, µM (highest dose often 102 µM), usual class: inhibitors | 350,000 tested, 8.8% active; further: nearly all actives have a fitted effect of over 75% in size
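Readings reflect AlphaScreen signal from monomethyl-H3K9 antibody detection. HMT at 20 nM; substrate b-H3K9 500 nM; cofactor SAM 20 uM; 2 h RT reaction; compounds tested as titrations in qHTS with 15 min preincubation.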
Hits are given with their value; . = inactive; ? = inconclusive; / = no result given; [ ] = another dose, or the depositor's remark. The call rests on the fitted dose curve; in most records, active means well fitted curve in the direction sought with a large enough effect; inconclusive means small, poorly fitted or top-dose-only effect, or another doubt; inactive means no such curve, though single readings can be large; an effect the other way counts as inactive or inconclusive.

SMILES	JMJD2A Tudor inh	L3MBTL1 inh	BAZ2B inh	Sfp inh	HP1b binding inh	G9a block
Cc1ccc2[nH]c3c(=S)nc[nH]c3c2c1	?	.	.	.	.	1.8µM
COC(=O)c1cccc(NC(=S)NCc2ccc(Cl)cc2)c1	.	.	.	.	.	.
O=c1c(CCc2ccccc2)nc2cnc(N3CCNCC3)nc2n1Cc1ccc(F)cc1	/	/	/	50µM	/	.[12.7 µM]
C[C@H](Cc1ccc(O)c(O)c1)[C@@H](C)Cc1ccc(O)c(O)c1	/	/	/	/	/	0.79µM
CC(=O)c1ccc(-c2cccc(-c3nc4ccccn4c3NC3CCCCC3)c2)cc1	?	.	40µM	/	.	.[2.33 µM]
CCn1c(C)[n+](Cc2ccccc2)c2ccc(C(=O)OC)cc21	.	/	/	.	.	32µM
Cc1ccc(-n2ncc3c(=O)n(CC(=O)N(C(C)C)C(C)C)cnc32)cc1	.	.	.	.	.	.
CCn1ccnc1CN(C)Cc1cn(-c2ccc(C)cc2)nc1-c1ccc(F)cc1	?	.	50µM	?	?	.[0.501 µM]
O=C(COC(=O)/C=C/c1ccco1)NCc1ccc2c(c1)OCO2	.	.	71µM	.	.	56µM
O=C(CS(=O)(=O)c1ccc(Cl)cc1)Nc1nc2ccc(Br)cc2s1	.	/	.	/	.	?
CN1CCN(CCC(=O)N/N=C/c2cc3c(cc2[N+](=O)[O-])OCO3)CC1	4µM	/	.	.	.	?
CCn1nnnc1NC(=O)c1cc(Cl)c(OC)c(Cl)c1	.	.	.	.	.	.
O=C(CCCC[C@@H]1SC[C@H]2NC(=O)N[C@H]12)Nc1ccc(C(=O)O)cc1	/	/	/	.	/	/
COc1ccc(-n2nc3cc(C)c(NC(=O)COc4cccc(C)c4)cc3n2)cc1	.	/	.	/	.	.
c1ccc(CN2CCN(c3nc4ccccc4n4cnnc34)CC2)cc1	.	.	.	.	.	50µM
O=C(/C=C/c1ccccc1Cl)c1ccccc(=O)c1O	?	.	56µM	45µM	?	32µM
COc1ccc(CN2CCCCC2C(=O)Nc2ccc(OC)c(OC)c2)cc1OC (stereo not given)	.	.	.	.	.	.
COC(=O)c1cc(CSc2nnc(NC3CCCCC3)s2)oc1C	89µM	/	?	32µM	.	?
CCOc1ccc(/C(O)=C2/C(=O)C(=O)N(c3nc(C)c(C)s3)C2c2ccco2)cc1 (stereo not given)	?	.	.	.	.	44.7µM
CCCc1nn2c(=O)cc(COC(=O)c3ccccc3NC(=O)c3cccs3)nc2s1	.	/	.	/	.	.
COCc1cc(C)nc2sc3c(c12)NC(c1ccc(O)cc1)N(c1ccc(OC)cc1)C3=O (stereo not given)	.	/	.	/	.	.
CCOC(=O)CSc1nnc(NC(=O)c2ccco2)s1	.	/	.	.	.	.
COc1cc(C(=O)/C=C/c2cccnc2)ccc1O	.	/	.	.	.	.
COc1ccccc1CNC(=O)N/C=C/c1ccc(Cl)cc1	.	.	.	.	.	31.6µM
COc1ccc(N=Nc2nc3cc(Br)c(Br)cc3n2C)c(OC)c1	31.6µM	?	35.5µM	?	44.7µM	?
SMILES	JMJD2A Tudor inh	L3MBTL1 inh	BAZ2B inh	Sfp inh	HP1b binding inh	G9a block
COc1ccccc1N(Cc1cc(=O)[nH]c2ccccc12)C(C)=O	.	/	.	.	.	?
COc1ccc(NN=Nc2nc3c([nH]2)c(=O)n(C)c(=O)n3C)cc1	8.9µM	.	56µM	16µM	4.5µM	/
O=C(COC(=O)c1ccc2ncsc2c1)Nc1ncc(Cl)cc1Cl	?	?	50µM	.	.	?
CCCCCC(=O)Nc1sc(C)c(C)c1C#N	.	.	.	79.4µM	?	3.16µM
COC(=O)c1[nH]c2cccc(OC)c2c1NC(=O)CCN1CC(C)CC(C)C1 (stereo not given)	.	.	.	.	.	50µM
N#Cc1nc(-c2ccc(OCc3ccc(Cl)cc3)cc2)oc1N1CCCCCC1	.	/	/	/	.	/
CCSc1nnc(NC(=O)c2nc3nc(C)cc(C)n3n2)s1	16µM	/	.	?	.	.
CC(C)C1NC(=O)[C@H](CCCCN)NC(=O)[C@@H](Cc2c[nH]c3ccccc23)NC(=O)[C@H](Cc2ccc(O)cc2)NC(=O)[C@H](C)N(C)C(=O)[C@H](Cc2ccccc2)NC1=O (stereo not given in full)	/	/	/	/	/	.[12.7 µM]
OC[C@@H]1O[C@@H](n2cnc3c(N[C@H]4CCC[C@@H]4O)ncnc32)[C@H](O)[C@H]1O	/	/	/	.	/	/
CCOc1ccc2nc(SC3CC(=O)N(c4ccccc4)C3=O)sc2c1 (stereo not given)	?	.	.	.	.	?
CC(C)(C)c1nc(S(=O)(=O)c2ccc(Cl)cc2)c(N2CCOCC2)o1	?	/	.	.	?	?
CCOC(=O)CSc1ccc(S(=O)(=O)N(CC)CC)cc1[N+](=O)[O-]	.	/	.	.	.	44.7µM
Cc1ccc(S(=O)(=O)Nc2nc(C)c(C)s2)cc1	.	/	.	.	.	22µM
CC1Cc2cc(/C(O)=C3/C(=O)C(=O)N(CCN4CCOCC4)C3c3cccc(Cl)c3)ccc2O1 (stereo not given)	.	.	.	.	.	.[12.7 µM]
COc1ccc(NC(=O)CN2C(=O)C(c3ccc(C)cc3)=NC23CCCCCC3)cc1Cl	.	/	.	/	.	.
Cc1cc(N2C(=O)c3ccc(C(=O)Nc4ccc(O)cc4C(=O)O)cc3C2=O)no1	.	/	79.4µM	.	.	50.1µM
Nc1nc(-c2ccc([N+](=O)[O-])cc2)cs1	.	.	.	.	.	50µM
Cc1ccc(C(=O)NNC(=O)CSc2nnc(C(C)C)n2C)cc1	.	/	.	.	.	.
CC(CC(=O)Nc1ccccc1)NCCCN1CCCC1=O (stereo not given)	0.71µM	/	50µM	.	79µM	8.9µM
CNS(=O)(=O)c1cn(CC(=O)N2CCN(c3cccc(Cl)c3)CC2)cc1S(=O)(=O)NC	.	/	.	/	.	.
Cc1ccc(CN(Cc2ccco2)C(=S)NCC(=O)NCc2cccnc2)cc1	.	/	?	22.4µM	?	12.6µM
COc1ccc(-n2nc3cc(C)c(NC(=O)c4ccc(C)cc4C)cc3n2)cc1Cl	.	/	.	/	.	?
CCN1CCOC(=O)C1CC(=O)Nc1ccc(C)c(Cl)c1 (stereo not given)	.	/	.	/	.	2µM
O=c1/c(=C/c2ccco2)sc2n1CN(c1cccc(Br)c1)CN=2	?	/	?	.	?	.[12.7 µM]
